Drawing on PubChem BioAssay (NCI), this text covers growth for 16 molecules.

The panel holds about 83,000 compounds, 20% with a hit somewhere; the sample as a whole holds those more often.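 Note: values are percent growth. 100 is the growth of untreated cells, values between 100 and 0 indicate rising inhibition; between -100 and 0 indicates cell death.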 A number with no mark means an inactive call. Activity calls are given as the source filed them. Rule for the calls: active = growth percent below 10; inactive = the rest.

Test systems include T-47D breast; BT-549 breast; MDA-MB-435 melanoma; SW-620 colon; MCF7 breast; HCT-116 colon; KM12 colon; HCC-2998 colon.
Holding throughout (assay): NCI-60 one-dose screen, 48 h (100 = growth as untreated, 0 = no growth, -100 = all killed)
Holding throughout (settings): 10 µM unless noted

`OCCNCCNC(Cc1ccc(Cl)cc1)c1ccccc1` (stereo unspecified): the growth with T-47D breast is 44.6%; in the test with BT-549 breast, 79.7%; in the test on MDA-MB-435 melanoma it was 98.6%; in the test on SW-620 colon, 107%; in the test on MCF7 breast, 85.1%; in the test on HCT-116 colon it was 75.7%. Also, the growth in the test with KM12 colon is 90.4%.
Take `O=C(Nc1ncccc1OCc1ccccc1)NC1CCCCCC1`: the growth in the test on T-47D breast is 71%; with BT-549 breast it was 78.2%; in the test with MDA-MB-435 melanoma, 89%; in the test with SW-620 colon, 94.9%; in the test with MCF7 breast, 79.9%; in the test on HCT-116 colon it was 58.2%. In addition, the growth with KM12 colon was 88.8%.
Consider `O=C(Cc1ccc(/C=C/C(=O)c2ncc[nH]2)cc1)Nc1cc(C(F)(F)F)cc(C(F)(F)F)c1`, for which the growth in the test with T-47D breast is 80.5%; with BT-549 breast, 99.7%; in the test with MDA-MB-435 melanoma, 60.1%; in the test with SW-620 colon, 53.5%; in the test on MCF7 breast, 7.59% (active); with HCT-116 colon it was 5.37% (active). Also, the growth with KM12 colon was 38.5%.
For the molecule `CCCCC#Cc1c(I)n(C)c(=O)[nH]c1=O`, the growth in the test with T-47D breast is -2.85% (active); in the test on BT-549 breast, -57.1% (active); with MDA-MB-435 melanoma it was -36.8% (active); in the test with SW-620 colon, -93.2% (active); with MCF7 breast, 52.3%; in the test on HCT-116 colon, -41.1% (active). Further, the growth in the test on KM12 colon was 108%.
Turning to `CCOC(=O)C#Cc1c(C(=O)OCC)nnn1Cc1ccc(C(F)(F)F)cc1`, the growth in the test with T-47D breast is 31.8%; in the test on BT-549 breast, 63.1%; in the test on MDA-MB-435 melanoma, 63.8%; in the test with SW-620 colon, -23.9% (active); with MCF7 breast it was 1.53% (active); in the test with HCT-116 colon, 31.1%. In addition, the growth with HCC-2998 colon was 102%; in the test on KM12 colon it was 89.4%.
On to `N#C/C(=C\c1ccc(-c2cccc(C(F)(F)F)c2)o1)c1ccccc1`, for which the growth in the test with T-47D breast was 35.6%; with BT-549 breast, 96.6%; with MDA-MB-435 melanoma, 99.1%; in the test on SW-620 colon it was 92.3%; with MCF7 breast, 25.7%; in the test on HCT-116 colon, 80.4%. For the same molecule, the values for the growth with HCC-2998 colon and in the test with KM12 colon were 100% and 79.3%, respectively.
On to `Cc1ccc(CNc2c3ccccc3nc3ccccc23)cc1`, for which the growth in the test with T-47D breast was 25.1%; in the test on BT-549 breast, 71.3%; in the test with MDA-MB-435 melanoma, 31.2%; in the test on SW-620 colon it was 20.2%; with MCF7 breast, 9.04% (active); in the test with HCT-116 colon, 12%. In the test on KM12 colon, the growth is 23.4%.
For the molecule `CCOC(=O)c1c(C)nc2c(c1N)/C(=C/c1ccc(OC)cc1)C(=O)N2Cc1ccccc1`, the growth in the test on T-47D breast is 40.7%; in the test with BT-549 breast, 63.6%; in the test on MDA-MB-435 melanoma, 63.4%; in the test on SW-620 colon it was 55.6%; in the test on MCF7 breast, 22.8%; in the test with HCT-116 colon, 36.8%. Besides, the growth was 62.8% in the test on HCC-2998 colon and 33.6% with KM12 colon.
For `CN(C)c1ccc(-c2nc(-c3ccccc3)c(-c3ccccc3)[nH]2)cc1`, the growth in the test on T-47D breast was 79.3%; in the test on BT-549 breast it was 104%; with MDA-MB-435 melanoma, 89.7%; in the test on SW-620 colon, 108%; in the test with MCF7 breast it was 83.1%; with HCT-116 colon, 86.7%. Further, the growth with HCC-2998 colon was 117%; in the test with KM12 colon it was 96.1%.
Regarding `CCN1CCN(CC(=O)Nc2nc3ccc(NCc4ccc(F)cc4)cc3s2)CC1`, the growth with T-47D breast is 86.8%; in the test with BT-549 breast, 97.9%; in the test with MDA-MB-435 melanoma, 93.4%; with SW-620 colon, 92.3%; with MCF7 breast it was 92.1%; in the test on HCT-116 colon it was 70.9%. Further, the growth in the test on HCC-2998 colon was 110%; in the test on KM12 colon, 94.5%.
With `N#CSc1c[nH]c2cccc(/C=C/C(=O)/C=C(O)/C=C/c3cccc4[nH]cc(SC#N)c34)c12`, the growth was -10.5% (active) in the test on T-47D breast; -23.7% (active) with BT-549 breast; -83.8% (active) in the test with MDA-MB-435 melanoma; -43% (active) in the test on SW-620 colon; -41.6% (active) in the test with MCF7 breast; -92% (active) with HCT-116 colon. The growth in the test on HCC-2998 colon is -57.8% (active); in the test on KM12 colon, -16.9% (active).
As for `CCN1C(=O)N(CC)C2C1NN=c1s/c(=C\c3ccc(C(F)(F)F)cc3)c(=O)n12` (stereo unspecified), the growth with T-47D breast was 64.7%; in the test on BT-549 breast, 9.68% (active); in the test on MDA-MB-435 melanoma, -26.5% (active); in the test with SW-620 colon it was 20.7%; in the test with MCF7 breast it was 15.9%; with HCT-116 colon, 9.6% (active). Moreover, the growth is 9.59% (active) in the test on HCC-2998 colon and 15.2% in the test on KM12 colon.
`CC(C)(C)c1cc(Cl)c(O)c(CNCCO)c1`: the growth in the test with T-47D breast was 98.7%; in the test with BT-549 breast, 109%; with MDA-MB-435 melanoma, 101%; with SW-620 colon, 86.4%; in the test with MCF7 breast, 96.3%; in the test with HCT-116 colon, 99.1%. For the same molecule, the growth in the test on HCC-2998 colon is 104%; in the test with KM12 colon it was 111%.
Take `COc1ccccc1N(C(C)=O)C1=C(Cl)C(=O)c2ccccc2C1=O`: the growth in the test on T-47D breast was -33.1% (active); with BT-549 breast, -4.47% (active); in the test on MDA-MB-435 melanoma it was -13.3% (active); in the test on SW-620 colon, -65.2% (active); in the test with MCF7 breast it was 11.8%; in the test with HCT-116 colon, -29.1% (active). Moreover, the growth in the test on HCC-2998 colon is 19.5%; in the test on KM12 colon, -11.4% (active).
As for `COC(=O)CCC/C=C\C[C@H]1C=CC(=O)/C1=C/C[C@@H](O)C/C=C\CC(F)(F)F`, the growth with T-47D breast is 2.7% (active); in the test with BT-549 breast, -18.3% (active); in the test on MDA-MB-435 melanoma it was 4.2% (active); in the test with SW-620 colon it was -36% (active); with MCF7 breast, 4.67% (active); in the test on HCT-116 colon, -61.4% (active). For the same molecule, the growth with KM12 colon was -31.7% (active).
Regarding `CCOC(=O)c1c(C)nc2c(c1N)CC(=O)N2Cc1ccc(OC)cc1`, the growth is 32.2% in the test with T-47D breast; 18.5% with BT-549 breast; 88.3% in the test on MDA-MB-435 melanoma; 77.6% in the test with SW-620 colon; 37.5% in the test with MCF7 breast; 12.6% with HCT-116 colon. Besides, the growth in the test with KM12 colon is 58%.
